Assay results: PubChem BioAssay (NCATS)
Records with an inconclusive call do not appear. Activity calls are given as the source filed them. Unless noted, the call rests on the fitted dose curve; in most records, active means well fitted curve in the direction sought with a large enough effect; inconclusive means small, poorly fitted or top-dose-only effect, or another doubt; inactive means no such curve, though single readings can be large; an effect the other way counts as inactive or inconclusive.

Legend:
[1] = Cytometric Cell-Based qHTS for Inhibitors of the mTORC1 Signaling Pathway in MEF (Tsc2-/-, p53-/-) Cells (AID 2660);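 further: Tsc2 and p53 null MEFs carrying empty vector with compound for 24 h; percent of cells above a phospho-rpS6 to PI ratio cutoff in each well; series mostly up to about 38 µM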
Procedure, shortened: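 Percent of cells positive for normalized phospho-S6 staining is reported, with the cutoff set from rapamycin (7.5 nM) versus DMSO wells. Tsc2-/-, p53-/- MEFs received compound for 24 hrs.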

[2] = High Content Imaging Cell-Based qHTS for Inhibitors of the mTORC1 Signaling Pathway in MEF (Tsc2-/-, p53-/-) Cells (AID 2666);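 further: percent of cells scored positive for phospho-rpS6 Ser235/236 immunostaining by imaging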
Procedure, shortened: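 Tsc2-/-, p53-/- MEFs (empty-vector stable) grown in DMEM + 10% FBS were exposed to compounds for 24 hrs at 37 degree Celsius, fixed, and stained with Alexa-488 anti-phospho-rpS6 Ser235/236 plus Hoechst. Imaging gave the percentage of positive cells per well.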

[3] = Cytometry Cell-Based qHTS for Inhibitors of the mTORC1 Signaling Pathway in MEF cells (AID 2668);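 further: Tsc2-/- p53-/- mouse embryonic fibroblasts stably re-expressing wild-type Tsc2; percent cells positive for phospho-rpS6 Ser235/236 relative to propidium iodide stain; series mostly up to about 38 µM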
Procedure, shortened: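 Phospho-rpS6 (Ser235/236) immunofluorescence over PI signal, scored as % positive cells using thresholds from 7.5 nM rapamycin and DMSO wells, after 24 h compound exposure of WT-Tsc2-rescued Tsc2-/-, p53-/- MEFs. PI cell count recorded for viability.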

[4] = molecular target: Ubiquitin carboxyl-terminal hydrolase 2 (Homo sapiens) (UniProt O75604); assay: qHTS Validation Assay for Inhibitors of Ubiquitin-specific Protease USP2a Using CHOP2 as the Reporter (AID 463106)
Ubiquitin carboxyl-terminal hydrolase 2 (Homo sapiens), sequence (O75604 whole entry, looked up): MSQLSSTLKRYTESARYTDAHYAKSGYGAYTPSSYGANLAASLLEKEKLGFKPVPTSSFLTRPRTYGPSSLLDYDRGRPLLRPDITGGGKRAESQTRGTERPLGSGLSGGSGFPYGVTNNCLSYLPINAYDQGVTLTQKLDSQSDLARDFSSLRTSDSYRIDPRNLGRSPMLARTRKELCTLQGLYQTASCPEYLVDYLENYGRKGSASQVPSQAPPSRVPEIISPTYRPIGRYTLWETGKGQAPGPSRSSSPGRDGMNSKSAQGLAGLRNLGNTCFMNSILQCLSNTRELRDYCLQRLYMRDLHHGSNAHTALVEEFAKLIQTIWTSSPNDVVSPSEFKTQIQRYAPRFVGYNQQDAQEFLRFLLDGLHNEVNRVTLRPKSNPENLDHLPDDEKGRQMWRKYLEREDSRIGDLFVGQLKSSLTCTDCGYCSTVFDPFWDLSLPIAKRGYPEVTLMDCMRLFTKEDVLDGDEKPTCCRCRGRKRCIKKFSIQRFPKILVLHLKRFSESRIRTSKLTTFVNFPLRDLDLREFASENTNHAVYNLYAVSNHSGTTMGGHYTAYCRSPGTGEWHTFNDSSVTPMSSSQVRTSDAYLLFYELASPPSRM
Procedure, shortened: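 Readout was coupled fluorescence (Ex 485/Em 531 nm), read 60 min after adding 25 nM final Ub-CHOP2 and 25 nM reporter substrate. Beforehand, 10 nM final USP2 core had 30 min at RT with compound in pH 8.0 buffer. Curves were fitted after normalization to NEM and flagged for artifacts using time-zero reads.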

[5] = molecular target: DNA polymerase III PolC-type (Bacillus subtilis (strain 168)) (UniProt P13267); assay: qHTS Validation Assay for the Inhibitors of DNA Replication in Gram-Positive Bacteria (AID 485295);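 further: reconstituted holoenzyme with PolC plus beta clamp SSB and primase; PicoGreen fluorescence of double-stranded DNA made on primed circular M13 template; series mostly up to about 57 µM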
DNA polymerase III PolC-type (Bacillus subtilis (strain 168)), sequence (P13267 whole entry, looked up): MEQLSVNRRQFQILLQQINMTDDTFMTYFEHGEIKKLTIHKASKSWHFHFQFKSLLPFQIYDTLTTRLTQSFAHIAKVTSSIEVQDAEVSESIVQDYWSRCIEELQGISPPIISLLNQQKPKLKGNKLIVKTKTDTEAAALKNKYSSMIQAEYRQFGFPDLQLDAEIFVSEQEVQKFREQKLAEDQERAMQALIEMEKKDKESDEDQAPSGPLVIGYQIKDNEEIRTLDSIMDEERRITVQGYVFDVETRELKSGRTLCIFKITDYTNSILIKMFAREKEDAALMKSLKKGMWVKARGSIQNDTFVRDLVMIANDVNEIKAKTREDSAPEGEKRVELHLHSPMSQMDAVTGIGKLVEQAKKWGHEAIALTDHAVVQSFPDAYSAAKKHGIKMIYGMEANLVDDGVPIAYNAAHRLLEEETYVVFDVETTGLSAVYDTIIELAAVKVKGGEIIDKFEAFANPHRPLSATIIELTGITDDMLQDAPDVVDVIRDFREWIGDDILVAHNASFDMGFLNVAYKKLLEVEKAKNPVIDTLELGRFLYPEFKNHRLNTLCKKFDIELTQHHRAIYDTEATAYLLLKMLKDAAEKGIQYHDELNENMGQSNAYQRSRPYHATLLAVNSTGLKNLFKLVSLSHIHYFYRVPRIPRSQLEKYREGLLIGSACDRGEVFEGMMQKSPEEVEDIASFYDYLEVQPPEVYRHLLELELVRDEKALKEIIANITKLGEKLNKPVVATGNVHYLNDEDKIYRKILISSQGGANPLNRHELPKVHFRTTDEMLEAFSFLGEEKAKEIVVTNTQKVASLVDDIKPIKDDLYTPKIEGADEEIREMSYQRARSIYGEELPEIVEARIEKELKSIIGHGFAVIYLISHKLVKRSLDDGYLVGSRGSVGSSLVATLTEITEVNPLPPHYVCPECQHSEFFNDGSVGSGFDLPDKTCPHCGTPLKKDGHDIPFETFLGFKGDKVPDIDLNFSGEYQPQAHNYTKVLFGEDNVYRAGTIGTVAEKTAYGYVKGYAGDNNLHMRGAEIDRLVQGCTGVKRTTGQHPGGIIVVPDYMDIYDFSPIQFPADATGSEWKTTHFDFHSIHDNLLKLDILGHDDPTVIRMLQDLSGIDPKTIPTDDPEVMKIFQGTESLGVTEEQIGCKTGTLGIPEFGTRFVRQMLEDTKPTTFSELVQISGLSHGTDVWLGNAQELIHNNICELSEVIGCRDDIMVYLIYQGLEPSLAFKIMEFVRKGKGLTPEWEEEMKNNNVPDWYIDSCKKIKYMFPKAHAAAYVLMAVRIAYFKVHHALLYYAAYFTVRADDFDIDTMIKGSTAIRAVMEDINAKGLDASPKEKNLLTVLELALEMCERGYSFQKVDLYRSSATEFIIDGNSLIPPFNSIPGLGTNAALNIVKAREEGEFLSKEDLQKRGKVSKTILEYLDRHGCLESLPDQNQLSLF
Procedure, shortened: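 Double-stranded DNA product detected by PicoGreen fluorescence after EDTA quench. Compound incubated with B. subtilis holoenzyme (PolC, beta subunit, SSB, primase) before substrate addition; primed replication of M13Gori with dNTPs and NTPs at room temperature; DMSO defines 0% inhibition.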

[6] = molecular target: Tumor susceptibility gene 101 protein (Homo sapiens) (UniProt Q99816); assay: qHTS Validation Assay for Iinhibitors of HIV-1 Budding by Blocking the Interaction of PTAP/TSG101 (AID 485342; calls by dose curve)
Tumor susceptibility gene 101 protein (Homo sapiens), sequence (Q99816 whole entry, looked up, the tested form may be a part): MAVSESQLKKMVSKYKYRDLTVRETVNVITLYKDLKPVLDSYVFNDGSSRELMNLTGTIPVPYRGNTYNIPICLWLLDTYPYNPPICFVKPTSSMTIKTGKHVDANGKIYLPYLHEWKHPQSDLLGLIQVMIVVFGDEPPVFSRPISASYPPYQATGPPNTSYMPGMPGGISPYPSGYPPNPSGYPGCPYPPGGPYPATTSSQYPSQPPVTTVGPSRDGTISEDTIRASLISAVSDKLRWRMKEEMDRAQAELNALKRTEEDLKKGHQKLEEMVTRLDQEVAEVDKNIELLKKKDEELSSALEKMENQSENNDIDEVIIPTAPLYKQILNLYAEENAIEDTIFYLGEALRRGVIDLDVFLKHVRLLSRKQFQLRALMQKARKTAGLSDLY
Procedure, shortened: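 Fluorescence polarization of 50 nM FITC-PTAP peptide bound to 10 uM Tsg101 binding domain was read after 20 min room-temperature incubation with compounds, in 10 mM HEPES pH 7.5, 0.15 M NaCl, 0.01% Tween 20.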

[7] = qHTS Validation Assay to Find Inhibitors of Chronic Active B-Cell Receptor Signaling (AID 485345; active means well fitted curve in the direction sought with a large enough effect in the main read-out, with a control signal flat, not every such curve was filed as active)
Procedure, shortened: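 Read-out: ratio of filter-corrected green (IkappaBalpha fusion) to red (native) luciferase signal in doxycycline-induced TMD8 cells after 4 h at 37C. Titration spanned 46 uM–3 nM; Data were normalised to basal cells and 10 uM MG-132 wells.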

[8] = High Content Imaging Cell-Based qHTS for Inhibitors of the mTORC1 Signaling Pathway in MEF Cells (AID 2667); further: potency means the concentration at half of the fitted maximal effect
Procedure, shortened: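 Tsc2-/-, p53-/- MEFs stably re-expressing WT Tsc2, grown in DMEM + 10% FBS, were treated with compounds for 24 hrs at 37 degree Celsius, fixed, and stained with Alexa-488 phospho-rpS6 Ser235/236 antibody plus Hoechst; results given as % positive cells.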

[9] = Validation screen for small molecules that induce DNA re-replication in MCF 10A normal breast cells (AID 463097); further: nearly all actives have a fitted effect of over 60% in size; further: potency means the concentration at half of the fitted maximal effect
Procedure, shortened: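 Read-out is Hoechst total nuclear intensity by fluorescence scanning imager, flagging increased high-DNA-content nuclei. Compounds were incubated with MCF 10A cells for 48 hr (37 C, 5% CO2) before 40 min staining.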

Measured: Potency

O=C(c1ccc2c(c1)OCCO2)N1CCCCC1
not listed: [8] | [9]
inactive: all other assays above

O=C(O)/C=C/c1cnc[nH]1
not listed: [2] | [6]
inactive: all other assays above

COc1ccccc1N1CCN(CCCNc2c(C)c(=O)n(C)c(=O)n2C)CC1
not listed: [2] | [4]
inactive: all other assays above

O[Si](CCCN1CCCCC1)(c1ccc(F)cc1)C1CCCCC1 (stereo not drawn)
not listed: [3] | [8] | [9]
inactive: all other assays above

Fc1ccc(CN(C2=NCCN2)c2c(Cl)cccc2Cl)cc1
not listed: [2]
inactive: all other assays above

C[C@](Cc1ccc(O)c(O)c1)(NN)C(=O)O
not listed: [3] | [8] | [9]
inactive: all other assays above

CO/N=C(\C(=O)N[C@@H]1C(=O)N2C(C(=O)O)=C(CSc3nc(=O)c(O)nn3C)CSC12)c1csc(N)n1 (stereo partly drawn)
not listed: [2] | [5]
inactive: all other assays above

N#CC(C#N)=C(N)/C(C#N)=C/c1ccc(O)cc1
not listed: [2] | [6]
inactive: all other assays above

OC1(c2ccc(Cl)cc2)CCN(Cc2c[nH]c3ccccc23)CC1
not listed: [3] | [7] | [8]
inactive: all other assays above

Cc1nc2c(OCc3ccccc3)cccn2c1CC#N
not listed: [2] | [7]
inactive: all other assays above

N#CC(=C(\N)Sc1ccccc1N)/C(C#N)=C(/N)Sc1ccccc1N
active: [9] 7.94 µM
inactive: [1] | [2] | [4] | [5] | [6]

N[C@H]1CONC1=O
not listed: [2]
inactive: all other assays above

CCCCCCC(=O)OC1CC(C)(C)NC(C)(C)C1
not listed: [5] | [8] | [9]
inactive: all other assays above

CNc1cc(NS(=O)(=O)c2ccc(N)cc2)nc(NC)n1
not listed: [8] | [9]
inactive: all other assays above

COc1cc(CNC(=O)CCCCCCC(C)C)ccc1O
not listed: [2]
inactive: all other assays above

CCCCOC(=O)NS(=O)(=O)c1sc(CC(C)C)cc1-c1ccc(Cn2c(CC)nc3c(C)cc(C)nc32)cc1
inactive: [1] | [2] | [4] | [5] | [6]

CC(C)(C)c1cc(/C=C(\C#N)C(N)=S)cc(C(C)(C)C)c1O
inactive: [1] | [2] | [4] | [5] | [6]

CN1CCc2cc(Cl)c(O)cc2[C@@H](c2ccccc2)C1
inactive: [1] | [2] | [3] | [4] | [6]

Cc1cc2c(cc1Cl)N(C(=O)Nc1ccnc3ccccc13)CC2
not listed: [2]
inactive: all other assays above

CCCCCCCCCCCCCCC[C@H](O)[C@H](N)CO
not listed: [3] | [8] | [9]
inactive: all other assays above

NC/C=C\C(=O)O
not listed: [8] | [9]
inactive: all other assays above

CC1CNCCN1S(=O)(=O)c1cccc2cnccc12 (stereo not drawn)
inactive: [1] | [2] | [6]

C=CCN1CCc2c(cc(O)c(O)c2Cl)C(c2ccccc2)C1 (stereo not drawn)
inactive: [1] | [2] | [4] | [6] | [7]

CCCCCC(O)CCCC(=O)O (stereo not drawn)
not listed: [2] | [6]
inactive: all other assays above

NCC(O)(CS(=O)(=O)O)c1ccc(Cl)cc1 (stereo not drawn)
not listed: [2] | [6]
inactive: all other assays above

COc1ccccc1N1CCN(CCCCNC(=O)c2ccc3ccccc3c2)CC1
not listed: [3] | [8]
inactive: all other assays above

c1ccc(C(NCc2cccnc2)(c2ccccc2)c2ccccc2)cc1
not listed: [2] | [7] | [9]
inactive: all other assays above

CN1CCCC1CCOC(C)(c1ccccc1)c1ccc(Cl)cc1 (stereo not drawn)
inactive: [1] | [6]
active: [8] 14.7 µM

[N-]=[N+]=Nc1ccc(C(=O)CSC[C@H](NC(=O)CC[C@H](N)C(=O)O)C(=O)NCC(=O)O)cc1
inactive: [1] | [8] | [3] | [6] | [7]

Cc1cccc(C2CN(C)CCc3c2cc(O)c(O)c3Cl)c1 (stereo not drawn)
not listed: [1] | [2] | [3]
inactive: all other assays above
